# Mtb UGM inh – blocks M. tuberculosis UGM enzyme; 320,000 compounds, 0.06% hits; purified UGM, fluorescence polarization probe displacement; P9WIQ1; inhibition, % at 10 µM; in the data active = inhibition above about 10%, passing the limit was not always enough; inconclusive = no clear call, values can overlap the other calls
# BioA inh-1 – BioA (M. tuberculosis) enzyme inhibition; purified M. tuberculosis BioA enzyme, plate reader; inhibition, % at 9.99 µM; 360,000 compounds, 0.096% hits; AID 602481; in the data active = inhibition above about 40%; inconclusive = no clear call, values can overlap the other calls
# TcdB GH inh – blocks C. difficile toxin B glycohydrolase activity; P18177; TcdB glycohydrolase enzymatic assay, plate reader; inhibition, % at 9.99 µM; 350,000 compounds, 0.24% hits; AID 652162; in the data active = inhibition above about 10%
# FadD28 binding – blocks FadD28 binding to the bisubstrate probe; inhibition, % at 12.5 µM; AID 588549; 360,000 compounds, 0.22% hits; fluorescence polarization; in the data active = inhibition above about 8.5%, passing the limit was not always enough; inconclusive = no clear call, values can overlap the other calls
# RecA splice inh – blocks M. tuberculosis RecA intein splicing; P9WHJ3; cell-free RecA intein splicing, fluorescence; inhibition, % (test concentration not listed); 290,000 compounds, 0.75% hits; AID 2221; in the data active = inhibition above about 30%; inconclusive = no clear call, values can overlap the other calls;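 note: 0% = vehicle wells and 100% = reference inhibitor control wells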
# Target sequence (P9WHJ3 whole entry, looked up, canonical isoform): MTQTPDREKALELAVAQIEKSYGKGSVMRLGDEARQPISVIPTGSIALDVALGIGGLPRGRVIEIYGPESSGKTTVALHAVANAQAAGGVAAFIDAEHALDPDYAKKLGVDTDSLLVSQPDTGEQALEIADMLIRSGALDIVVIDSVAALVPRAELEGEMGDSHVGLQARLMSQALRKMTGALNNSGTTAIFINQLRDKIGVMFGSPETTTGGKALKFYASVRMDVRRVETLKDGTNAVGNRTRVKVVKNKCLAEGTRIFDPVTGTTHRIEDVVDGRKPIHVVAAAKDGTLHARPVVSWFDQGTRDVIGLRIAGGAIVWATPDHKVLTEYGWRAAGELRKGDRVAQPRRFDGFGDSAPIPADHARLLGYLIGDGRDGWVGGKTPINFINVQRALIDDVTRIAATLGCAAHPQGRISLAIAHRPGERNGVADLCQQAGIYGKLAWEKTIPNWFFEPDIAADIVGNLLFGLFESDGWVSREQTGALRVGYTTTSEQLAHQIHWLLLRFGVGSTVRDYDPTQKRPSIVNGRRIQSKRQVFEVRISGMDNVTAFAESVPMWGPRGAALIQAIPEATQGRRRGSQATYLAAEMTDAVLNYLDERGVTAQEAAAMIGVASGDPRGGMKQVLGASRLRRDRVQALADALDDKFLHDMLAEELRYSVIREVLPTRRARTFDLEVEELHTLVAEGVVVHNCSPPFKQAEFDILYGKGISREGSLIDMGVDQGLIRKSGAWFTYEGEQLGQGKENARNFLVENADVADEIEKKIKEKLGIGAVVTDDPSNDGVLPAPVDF
# Rv3671c protease – inhibits the M. tuberculosis serine protease Rv3671c | inhibition, % at 5.96 µM | 320,000 compounds, 0.048% hits | P9WHR9; in the data active = inhibition above about 38%;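 note: extracellular domain of Rv3671c used as enzyme; 0% = enzyme with DMSO and 100% = no enzyme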
# Rv3671c confirm – Rv3671c protease inhibition, confirmation | shares compounds with Rv3671c protease | inhibition, % at 5.96 µM | 140 compounds, 40% hits | AID 2761; in the data active = inhibition above about 38%
# DNA intercal FP – DNA intercalation detected by acridine orange polarization counter-screen. 35 compounds, 60% hits. shares compounds with Mtb UGM inh. AC50, µM. acridine orange-DNA binding, fluorescence polarization. AID 463198;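 active = fitted AC50 no greater than ten times the top concentration tested, cut at about 17 µM in these data; inconclusive = flat fit with 30 to 70% signal change, or an unreliable fit; inactive = AC50 beyond ten times the top concentration tested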
# BioA inh-2 – Mtb BioA enzyme inhibition | shares compounds with BioA inh-1 | purified BioA enzyme, plate reader, dose response | max activity, % | 310 tested, under 10 active | AID 651679;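 note: top concentration of the dilution series was 10 µM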
# HepG2 cytotox – HepG2 viability loss | shares compounds with BioA inh-1 | HepG2 cytotoxicity, plate reader | max activity, % | 310 tested, under 10 active | AID 651898
# 3T3 cytotox 5 – NIH3T3 viability loss | AID 651900 | 310 tested, under 10 active | shares compounds with BioA inh-1 | activity change, negative = cytotoxicity, % at 26 µM | NIH3T3 cytotoxicity, plate reader
# * = called active by the depositor; i = inactive; u = inconclusive; x = no result given; [ ] = another dose, or the depositor's remark. Compounds with a hit are over-represented: about 0.97% of the library has one in this group of screens. Unless noted, the rule behind the calls is not given here.
SMILES,Mtb UGM inh,BioA inh-1,TcdB GH inh,FadD28 binding,RecA splice inh,Rv3671c protease,others
Cc1cc(C(=O)N2CCCC(CO)(Cc3ccc(F)cc3)C2)c(C)o1 (stereo unspecified),-2.2,2.7,-0.5,-1.5,x,-5.6,
CO[C@H]1CN(C)C(=O)c2cc(NC(=O)C3CC3)ccc2OC[C@H](C)N(CC2CCOCC2)C[C@H]1C,x,-1.5,-6.0,x,x,x,
COc1ccc2c3c(n(C)c2c1)[C@H](CO)N(C(=O)NC(C)C)CC31CCN(CC2CCCC2)CC1,x,x,0.8,x,x,x,
C[C@@H]1CN([C@@H](C)CO)C(=O)c2cc(C#Cc3cccnc3)cnc2O[C@H]1CN(C)S(C)(=O)=O,x,73.8*,-0.3,x,x,x,BioA inh-2=6.1;HepG2 cytotox=i;3T3 cytotox 5=0.7
CCN(CC)S(=O)(=O)c1ccc(NC(=O)c2ccc(Cl)nc2)cc1,-3.6,52.1*,1.2,-3.2,0.3,-2.2,BioA inh-2=-10.2;HepG2 cytotox=-10.7;3T3 cytotox 5=-9.2
O=c1ccc2c(-c3ccccc3)c3ccc(O)cc3oc-2c1,41.3*,i,0.5,5.5,-93.0,18.6,DNA intercal FP=0.547*
CCN1[C@H](C(=O)NCc2ccccc2)[C@@H](CO)[C@@H]2Cn3c(ccc(-c4cccnc4)c3=O)[C@@H]21,x,41.1*,0.6,x,x,x,BioA inh-2=31.6;HepG2 cytotox=i;3T3 cytotox 5=6.5
O=C(CCCN1C(=O)c2cccc3cccc(c23)C1=O)N1CCN(c2ccccc2)CC1,3.3,x,-0.6,-0.7,-1.6,3.3,DNA intercal FP=>35
CCCC(=O)N1CC2(C1)CN(C(=O)C1CCCCC1)[C@@H](CO)c1[nH]c3cc(OC)ccc3c12,x,x,0.1,x,x,x,
CCCNC(=O)C[C@H]1CC[C@H]2[C@@H](COC[C@@H](O)CN2Cc2ccccc2F)O1,x,0.4,-0.7,x,x,x,
O=C(N/N=C/c1c(O)ccc2ccccc12)Nc1ccccc1,7.3,x,0.6,x,-4.0,40.3*,Rv3671c confirm=56.3*
CC(C)Cn1c(N)c(C(=O)COC(=O)c2ccc(O)cc2)c(=O)n(C)c1=O,-3.6,x,1.3,-3.5,0.3,60.1*,Rv3671c confirm=-12.6
O=c1c(Cl)c(Nc2cccc(Cl)c2)cnn1-c1nc2ccccc2s1,0.8,x,x,-0.1,0.7,-5.2,
CCOC(=O)N1CCN(c2cc(NCCC(=O)O)c3c4c(onc24)-c2ccccc2C3=O)CC1,-30.0,-76.2,x,14.7*,x,-30.1,DNA intercal FP=>35
CCC(=O)Nc1ccc2c(c1)C(=O)N(C)C[C@@H](OC)[C@H](C)CN(C(=O)Cc1ccccn1)[C@H](C)CO2,x,0.2,-0.3,x,x,x,
C[C@H]1CN([C@@H](C)CO)S(=O)(=O)c2ccc(-c3cncnc3)cc2O[C@H]1CN(C)C(=O)CC1CC1,x,0.4,-1.5,x,x,x,
CCc1cccc2c(C(=O)CSc3nncn3-c3ccccc3OC)c[nH]c12,-2.9,-0.2,-0.7,-1.7,0.4,-1.4,
Cc1cccc(-c2ccc3c(c2)C2CC3CCN2)c1 (stereo unspecified),x,55.6*,1.9,-0.1,x,x,BioA inh-2=-11.1;HepG2 cytotox=-9.0;3T3 cytotox 5=-8.4
COc1ccc2c3c(cccc13)C(=O)CC2,79.0*,x,2.5,47.4*,-71.6,x,DNA intercal FP=>35
O=C(C[C@@H]1C[C@H]2c3cc(NC(=O)Nc4ccccc4)ccc3O[C@H]2[C@H](CO)O1)NCc1ccncc1,x,2.8,0.1,x,x,x,
O=C(NC1Cc2ccccc2C1)[C@H]1[C@H](CO)[C@H]2Cn3c(cccc3=O)[C@@H]1N2C(=O)CC1CC1,x,-2.1,-2.3,x,x,x,
Cc1cccc(N2C(=O)c3cccc4c(N(C)CCO)ccc(c34)C2=O)c1,3.5,-36.0,x,1.9,-20.5,9.4,DNA intercal FP=>35
COc1ccc(CN(C)C[C@H]2Oc3ccc(NC(=O)Nc4c(C)noc4C)cc3CC(=O)N([C@H](C)CO)C[C@@H]2C)cc1,x,x,-0.5,x,x,x,
Cc1nnc(N2CCC(C(=O)N3CCCCC3)CC2)c2nn(-c3ccc(Cl)cc3)c(C)c12,-1.4,51.0*,x,-2.1,-1.0,4.8,BioA inh-2=3.8;HepG2 cytotox=11.2;3T3 cytotox 5=-5.0
FC(F)(F)c1ccc(-c2cccc3c2C2CC3CCN2)cc1 (stereo unspecified),x,21.6,-0.7,-4.6,x,x,
SMILES,Mtb UGM inh,BioA inh-1,TcdB GH inh,FadD28 binding,RecA splice inh,Rv3671c protease,others
CC(=O)Nc1ccc(NC2=CC(=O)CC(C)(C)C2)cc1,4.1,-1.3,x,0.1,-2.0,-9.6,
CCOC(=O)CNC(=O)c1sc2ncnc(N3CCc4ccccc4C3)c2c1C,3.8,63.4*,1.1,-1.0,7.7,-4.1,BioA inh-2=-3.2;HepG2 cytotox=18.9;3T3 cytotox 5=4.2
CCn1c(CSc2nnc(-c3ccncc3)n2CCOC)nc2cc(C(=O)O)ccc21,-0.9,0.9,-3.5,3.1,1.7,14.3,
Cc1cc(C)cc(NS(=O)(=O)c2ccc3c(c2)C(C)(C)C(=O)N3C)c1,0.7,0.4,0.8,-0.7,-1.0,3.1,DNA intercal FP=>35
CO[C@H](CN(C)C(=O)c1ccc2c(c1)OCO2)[C@@H](C)CN([C@@H](C)CO)S(=O)(=O)c1ccccc1,x,37.5,0.6,x,x,x,
O=C(NC1CCCC1)N1CC(=O)N2[C@@H](CO)[C@H](c3ccc(-c4cccc(F)c4)cc3)[C@@H]2C1,x,x,0.6,x,x,x,
CCCNC(=O)Nc1ccc2c(c1)C(=O)N(C)C[C@@H](OC)[C@@H](C)CN(Cc1ccccn1)[C@H](C)CO2,x,-0.1,x,x,x,x,
COc1ccc2ccccc2c1C(O)c1nccn1C (stereo unspecified),39.2*,-29.8,x,6.6,2.7,12.6,DNA intercal FP=>35
COC(=O)C[C@@H]1C[C@@H]2c3cc(NC(=O)c4cccnc4)ccc3O[C@@H]2[C@@H](CO)O1,x,50.5*,0.7,x,x,x,BioA inh-2=4.4;HepG2 cytotox=i;3T3 cytotox 5=6.8
COC(=O)C[C@@H]1CC[C@H]2[C@@H](COC[C@H](O)CN2S(=O)(=O)c2ccccc2C)O1,x,1.9,0.9,x,x,x,
CCNC(=O)[C@@H]1[C@@H](CO)[C@@H]2Cn3c(ccc(-c4cccnc4)c3=O)[C@@H]2N1Cc1ccc2c(c1)OCO2,x,64.5*,0.6,x,x,x,BioA inh-2=3.5;HepG2 cytotox=i;3T3 cytotox 5=5.6[23.5 µM]
O=C(c1ccc(Br)s1)N1CCN(Cc2ccc3c(c2)OCO3)CC1,-3.4,59.0*,x,-5.1,1.6,-0.7,BioA inh-2=-9.1;HepG2 cytotox=-6.9;3T3 cytotox 5=-7.2
CC1Cc2ccccc2N1C(=O)CSc1ncccn1 (stereo unspecified),3.7,5.3,2.1,-0.6,0.2,-5.4,DNA intercal FP=>35
COc1cc([N+](=O)[O-])ccc1NC(=S)NNC(=O)c1ccc2c(c1)OCO2,5.2,2.0,2.4,u,1.3,1.4,
O=C([C@@H]1[C@@H](CO)[C@@H]2Cn3c(ccc(-c4ccccc4F)c3=O)[C@H]1N2C(=O)C1CC1)N1CCOCC1,x,-0.8,0.2,x,x,x,
CCCCCCCCCCCCCCCC[n+]1ccc(/C=N/O)cc1,-2.3,x,0.6,-1.7,x,58.8*,Rv3671c confirm=72.0*;DNA intercal FP=>35

# Assay outcomes from PubChem BioAssay.
